From PubChem BioAssay
OTUD3 inh: inhibitors of human OTUD3 deubiquitinase. Q5T2D3. purified OTUD3, Ub-rhodamine fluorescence, 2 h. inhibition, % at 25 µM. hit rate 0.7% among 47,000. AID 1645858
USP30 block: blocks human USP30 ubiquitin-rhodamine cleavage | hit rate 5.3% among 47,000 | purified USP30, Ub-rhodamine cleavage fluorescence | Q70CQ3 | inhibition, % at 25 µM
USP17 block: blocks human USP17 ubiquitin-rhodamine cleavage; hit rate 6.5% among 47,000; A8MUK1; purified USP17, Ub-rhodamine cleavage fluorescence, 3 h; inhibition, % at 50 µM; AID 1645855
USP28 inh: blocks human USP28 ubiquitin-rhodamine cleavage. inhibition, % at 25 µM. purified USP28, Ub-rhodamine cleavage fluorescence, 30 min. AID 1645857. hit rate 3% among 47,000
The depositor's hits bear a star; . = no result shown. Only some compounds are listed: those with a hit (about 12% of all), similar ones and a draw of the others. No stated cut-off is given here; in the data, active means inhibition above about 30%; inactive means the rest.

SMILES	OTUD3 inh	USP30 block	USP17 block	USP28 inh
O=C(C1CCCC1)N1CCC(c2nc3c(nnn3Cc3ccccc3Cl)c(=O)[nH]2)CC1	9	39*	15	19
Cc1ccc(CNC(=O)C2CC(=O)N(c3ccc(OCC(=O)Nc4ccc(C)cc4C)cc3)C2)cc1 (stereo unspecified)	13	0	0	-4
COc1ccc(C)cc1NC(=O)c1cn(C)c2c(=O)n(Cc3ccccc3)c(=O)[nH]c12	2	-4	27	0
Cc1cc(C(=O)CSc2nc3ccccc3[nH]2)c(C)n1C1CC1	-3	.	-10	.
CN1[C@@H](CCC(=O)N2CCN(c3ccccc3)CC2)CNC(=O)[C@@H]2[C@H]1CCN2Cc1ccc(O)cc1	-7	-2	-9	-13
COc1ccc2cc3c(nc2c1)OC(=O)N(CCc1cccc(F)c1)C3	16	29	56*	15
COc1cc(C(=O)NC(Cc2ccccc2)c2nc3ccccc3[nH]2)cc(OC)c1OC (stereo unspecified)	13	66*	3	11
CCc1ccc(NC(=O)c2sc3ncnc(N4CCN(C)CC4)c3c2C)cc1	8	-4	-11	35*
c1cncc(CNc2ncnc3c2sc2nc(N4CCOCC4)c4c(c23)CCC4)c1	-3	17	32*	1
Cc1c(OCc2ccccc2)noc1C1CCN(C(=O)NC2CCOCC2)CC1	2	-18	0	36*
O=S(=O)(c1cccc(Cl)c1F)N1CCC2(CC1)CC2c1nc(-c2cccnc2)no1 (stereo unspecified)	1	17	-23	1
O=C(CCC(=O)N1Cc2cccn2-c2ccccc21)NCc1cccc(Cl)c1	-10	-7	.	0
COc1cccc(NC(=O)C2C3C=CC4(O3)C2C(=O)N(CCc2ccc(Cl)cc2)C4C(=O)NC2CCCCC2)c1 (stereo unspecified)	9	7	6	13
COc1cc(Cl)ccc1Oc1ncnc2sc(C)c(C)c12	2	46*	62*	28
CCOc1ccccc1CN1CCC[C@@H](Cn2nnc(-c3ccncc3)n2)C1	12	32*	12	14
O=C(Cn1c(NCc2ccccc2)nc2ccccc21)NCC(F)(F)F	10	52*	45*	27
CS(=O)(=O)c1ccc(NC(=O)C2CN(c3nc4c(F)cccc4s3)C2)cc1	11	2	55*	15
CCc1csc(-c2cn(CC(=O)Nc3cccc(C)c3C)cn2)n1	17	58*	51*	20
Cc1sc(NC(=O)CN2CCc3ccccc3C2)nc1-c1ccc2c(c1)CCN2C(=O)c1cccc(F)c1	-28	-65	21	-25
COC(=O)c1c(-c2ccccc2)[nH]c(-c2ccccc2)c1C(=O)OC	1	-2	2	8
CCn1c(=O)c2ccccc2n(CC(=O)N2CCN(C)c3nc4ccccc4nc32)c1=O	-12	-121	-15	-30
O=C(Nc1ccc(O)cc1)c1cccn2c(-c3ccccc3F)nnc12	0	25	-6	37*
Cc1cc(OCC(=O)Nc2ccc3c(c2)NC(=O)CO3)ccc1Cl	7	14	10	13
O=C(Nc1ccc2c(c1)OCO2)c1cncc(NS(=O)(=O)c2ccc3c(c2)OCCO3)c1	-50	-282	-41	-47
CCC1=C(c2ccc(C)cc2)S(=O)(=O)NC1=NCC(=O)NCc1cccc(C)c1	14	15	44*	20
SMILES	OTUD3 inh	USP30 block	USP17 block	USP28 inh
CC1(C)C[C@@H](O)[C@]2(C)CC[C@]3(C)C(=CCC4[C@@]5(C)CC[C@H](O)[C@](C)(CO)[C@@H]5CC[C@]43C)[C@@H]2C1 (stereo partly specified)	2	43*	53*	4
COc1ccccc1/C=C(\C(=O)N1CCN(c2ccccc2F)CC1)c1ccccc1	19	19	6	17
COc1ccccc1C(=O)N[C@@H]1CC[C@@H](Oc2ccccc2)[C@H](O)[C@H]1O	12	27	10	9
CC(=O)N1CCc2cc(S(=O)(=O)NCCC(=O)NCCc3ccc(C)cc3)ccc21	6	21	1	4
CC(Sc1nc2nn(-c3ccccc3)c(=O)c-2c2n1CCCCC2)C(=O)Nc1ccc(C#N)cc1 (stereo unspecified)	-1	33*	0	16
COc1ccc2nc(SCC(=O)Nc3ccc(NC(C)=O)cc3)c(C)cc2c1	13	30	59*	8
Cn1c(CCN2CCOCC2)nc2cc(NC(=O)c3ccc(F)cc3)ccc21	-4	2	-8	-5
CN(C)c1ccc(-c2noc(C(=O)NC3CC(C)(C)NC(C)(C)C3)n2)cc1	6	26	5	14
COc1ccc(NC(=O)Nc2cccc(-c3nnc(-c4ccccc4)o3)c2)cc1OC	19	51*	20	18
O=C(Nc1ccc2c(c1)OCCO2)Nc1nnc(CC(=O)N2CCCCC2)s1	6	11	-5	56*
CC1CCc2c(sc3nc(SCC(=O)NCc4ccco4)[nH]c(=O)c23)C1 (stereo unspecified)	-5	-20	0	-6
Cn1nc(C(C)(C)C)cc1C(=O)N1CCC[C@H](C(=O)c2ccc3c(c2)OCO3)C1	3	14	8	9
CN1[C@@H](CCC(=O)Nc2ccccc2)CNC(=O)[C@@H]2[C@H]1CCN2Cc1ccccn1	-7	-43	-32	1
O=C(Nc1ccc2c(c1)OCCO2)C1=CCN(Cc2ccccc2F)CC1	4	4	-4	40*
COc1cc(OC)c2cc(C(=O)N[C@@H](Cc3ccccc3)C(=O)O)n(C)c2c1	0	0	36*	5
CC(=O)NC(Cc1ccc(F)cc1)C(=O)NC1CCN(C(=O)C2CCCCC2)CC1 (stereo unspecified)	10	11	7	8
CCCc1cc(=O)n2[nH]c(-c3ccccc3)cc2n1	-7	-8	-14	-9
COc1ncccc1-c1cn[nH]c1-c1ccsc1	-2	.	0	.
O=C1CC(C(=O)Nc2ccc(Cl)cc2Cl)n2ncc(-c3ccccc3)c2N1 (stereo unspecified)	-6	-10	-7	-10
O=C(c1nnn(-c2ccc(F)cc2)n1)N1CCN(c2ccccc2O)CC1	-3	17	2	1
O=C(CCCn1c(=O)c2ccccc2n(Cc2ccc(F)cc2)c1=O)NCc1ccco1	-3	1	3	-2
O=C(c1ccccc1F)N1CCC[C@@H](Cn2nnc(-c3ccncc3)n2)C1	17	27	9	8
COc1ccc(C(=O)Nc2cccc(N3CCCCC3=O)c2)cc1	2	8	-3	10
COc1cc(COc2ccc3c(C)c(CC(=O)N4CC[C@@]5(O)CCCC[C@H]5C4)c(=O)oc3c2C)cc(OC)c1OC	25	50*	48*	10
O=c1ccc(-c2noc(Cc3c(F)cccc3Cl)n2)c[nH]1	14	27	16	93*
Cn1cc2c(n1)c(=O)n(Cc1ccc(F)cc1)c(=O)n2CC(=O)NCc1ccccc1	11	25	12	9
CC1(C(=O)NC2CCCCCC2)Cc2ccccc2C(=O)N1Cc1ccccc1 (stereo unspecified)	9	25	15	5
CCn1c(COc2cccc(C(F)(F)F)c2)nnc1SCc1ccc(Cl)cc1	24	58*	36*	59*
